Screening results as filed in PubChem.
MsrA inhibitor: bovine MsrA enzyme inhibitors, primary screen, biochemical, absorbance, HTS; Methionine sulfoxide reductase A (Bos taurus); 360,000 compounds, 0.75% hits; purified bovine MsrA, absorbance read-out; inhibition, % at 15.5 µM; AID 651718, 2012; in the data active = inhibition above about 4.5%;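 also: 0% = vehicle wells with enzyme and 100% = reference inhibitor wells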
DAGLB inhibitor: DAGLB lipase inhibitors, primary screen, biochemical, fluorescence, HTS. Diacylglycerol lipase-beta (Homo sapiens), Q8NCG7. HEK293T DAGLB membrane lysate, EnzChek fluorogenic substrate. inhibition, % at 5.17 µM. 340,000 compounds, 0.059% hits. AID 504411, 2011; in the data active = inhibition above about 34%;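 also: 0% = enzyme with vehicle and 100% = wells lacking enzyme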
NadD inh: inhibitors of S. aureus NadD, primary screen, biochemical, colorimetric, uHTS; purified NadD enzyme, colorimetric absorbance read-out; Nicotinate-nucleotide adenylyltransferase NadD (Staphylococcus aureus N315); AID 602399, 2012; inhibition, % at 20 µM; 360,000 compounds, 0.78% hits; in the data active = inhibition above about 26%
rCAG RNA binder: binders of r(CAG) RNA repeats, primary screen, biochemical, fluorescence | r(CAG) RNA repeat, TO-PRO-1 dye displacement fluorescence | inhibition, % at 3 µM | 370,000 compounds, 1.3% hits | AID 651821, 2012;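 active = inhibition above the plate cutoff, the mean of all test compounds on that plate plus 3 SD, cut at about 35% in these data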;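 also: 0% = DMSO alone and 100% = 100 µM mitoxantrone as full dye displacement; higher means more dye released from RNA so lower well fluorescence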
Pemphigus Ab inh: inhibitors of pemphigus antibody binding to DSG3, primary screen, biochemical, bead-based, flow cytometry, scFv-GFP; DSG3-coupled beads, scFv-anti-DSG3-GFP binding; active compounds read low; binding (percent of control), % at 10 µM; 310,000 compounds, 0.48% hits; AID 588358, 2011;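 active = binding more than 3 SD below its plate's average and above zero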;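 also: hits lower antibody fragment binding to DSG3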
bovine MsrA act: bovine MsrA enzyme activators, primary screen, biochemical, absorbance, HTS; Methionine sulfoxide reductase A (Bos taurus); purified bovine MsrA, absorbance read-out; activation, % at 10.6 µM; 360,000 compounds, 0.3% hits; AID 602163, 2012; in the data active = activation above about 7.5%;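 also: 0% = vehicle and 100% = reference activator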
rCAG binder conf: small molecules binding CAG repeat RNA – biochemical, fluorescence, confirmation; AID 652065, 2013; 4,300 compounds, 70% hits; inhibition, % at 3 µM; shares compounds with rCAG RNA binder; r(CAG) RNA repeat, TO-PRO-1 dye displacement fluorescence;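 active = inhibition above a per-plate cutoff, the mean inhibition of sample wells plus 3 SD, cut at about 35% in these data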;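 also: loss of TO-PRO-1 fluorescence as compound displaces dye from 1x1 AA loop RNA; 0% = DMSO only wells and 100% = 100 µM mitoxantrone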
dCAG dye counter: displacement of TO-PRO-1 from CAG DNA duplex, counter-screen for rCAG RNA repeat binder project, biochemical, fluorescence, TO-PRO-1 dye, d(CAG) DNA oligo. d(CAG) DNA oligo TO-PRO-1 dye displacement. shares compounds with rCAG RNA binder. inhibition, % at 3 µM. 4,300 compounds, 94% hits. AID 652068, 2013;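 active = inhibition above its plate's cutoff, the mean test-well inhibition plus 3 SD, cut at about 4.8% in these data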;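 also: 0% = DNA dye mix with DMSO and 100% = 100 µM mitoxantrone; hits displace the dye from DNA and so lower well fluorescence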
dCAG dye DR: inhibitors of DNA CAG/GTC TO-PRO-1 complex, dose response, counter-screen for rCAG RNA repeat binder project, biochemical, fluorescence, TO-PRO-1 dye. shares compounds with rCAG RNA binder. IC50, µM. AID 686960, 2013. 250 compounds, 20% hits. DNA CAG/GTC duplex TO-PRO-1 dye displacement fluorescence; in the data active = IC50 below about 10 µM
The depositor's hits bear a star; i = inactive; . = not tested or not shown. Rows were chosen to be rich in hits. Some 3.2% of all compounds tested hit in one or more screens of this group.

SMILES | MsrA inhibitor | DAGLB inhibitor | NadD inh | rCAG RNA binder | Pemphigus Ab inh | bovine MsrA act | rCAG binder conf | dCAG dye counter | others
OCC[C@@H]1C[C@H](O)[C@@H](O)[C@@]2(OCCc3cc(C(F)(F)F)ccc32)O1 | -0.2 | . | . | 1.3 | . | . | . | .
CC(c1ccccc1)N1C(=O)c2ccc(C(=O)Nc3ccc(Br)cc3C(=O)O)cc2C1=O (stereo unspecified) | 0.8 | 6.5 | 13.6 | 52.1* | 104.6 | -5.4 | 80.5* | 77.2*
CC(C)c1ccc(-c2csc(NC(=O)c3cccs3)c2C(=O)O)cc1 | 2.0 | 17.4 | -7.6 | 82.8* | 103.1 | -4.9 | 76.6* | 32.8* | dCAG dye DR=7.83*
Cc1cc2nc3s/c(=C/c4ccc(-c5ccccc5C(=O)O)o4)c(=O)n3c2cc1C | 0.9 | -2.7 | 16.4 | 16.7 | 343.4 | -8.2 | . | .
N#C/C(=N\Nc1cccc([N+](=O)[O-])c1)C(=O)c1ccc(Br)cc1 | 2.5 | 18.8 | 14.2 | 75.9* | 99.8 | -1.8 | 87.0* | 52.4*
Nc1ccc(S(=O)(=O)NC2=NCCCCC2)cc1 | 0.5 | 1.1 | -3.6 | -2.3 | 90.8 | -1.9 | . | .
COc1cc(/C=N/NC(=O)c2cc(-c3cccc(OC(C)C)c3)nc3ccccc23)ccc1O | 1.9 | -1.1 | 18.8 | 22.4 | 104.4 | -3.4 | . | .
CCCCCc1c2c(cc(O)c1C(=O)O)OC(=O)c1cc(C(=O)CCCC)c(OC)cc1O2 | -0.4 | 20.9 | 15.5 | 87.0* | 102.6 | -1.4 | 88.2* | 61.4*
Cc1ccc(Sc2ccc(/C=C3/C(=O)NN(c4ccccc4)C3=O)o2)cc1 | 1.4 | 6.0 | 12.1 | 35.3* | 95.1 | -1.1 | 80.7* | 46.1*
CCOc1cc(/C=C2\SC(=Nc3ccccc3)N(c3ccccc3)C2=O)ccc1OCC(=O)O | 3.7 | 5.9 | 7.8 | 65.4* | . | -5.0 | 70.7* | 29.7* | dCAG dye DR=i
Cc1ccc(NC(=S)N(CCN2CCCCC2)Cc2ccco2)cc1 | -0.2 | 0.0 | -17.3 | -1.6 | 103.6 | -1.0 | . | .
COc1cccc(/C=C2\SC(=S)N(C(C(=O)O)c3ccccc3)C2=O)c1OC (stereo unspecified) | 1.1 | 7.7 | -1.5 | 63.3* | 95.5 | 0.0 | 63.0* | 24.7*
CCCCN1CC(C(=O)NCc2ccc(C)cc2)CC1=O (stereo unspecified) | 0.3 | 2.4 | -7.3 | 46.5* | 106.0 | -2.0 | 0.3 | -1.2
Cc1[nH]c2ccccc2c1CC#N | 1.7 | -5.0 | -7.0 | 4.5 | 116.3 | -4.4 | . | .
Cc1c(NC(=S)N/N=C/c2ccc([N+](=O)[O-])cc2O)c(=O)n(-c2ccccc2)n1C | 3.2 | 9.0 | -3.6 | 12.4 | 90.7 | -7.7 | . | .
C#CCn1c(=NC(=O)c2ccccc2[N+](=O)[O-])sc2cc(S(C)(=O)=O)ccc21 | 0.8 | 3.8 | 0.9 | 2.4 | . | -4.7 | . | .
O=C1N=c2ccccc2=C1c1sc(Nc2cccc(O)c2)nc1O | 0.7 | 1.6 | 16.2 | 60.5* | 113.2 | -1.7 | 25.6 | 15.0*
Cc1ccc([C@@H]2CC=C(C(=O)O)[C@H](c3ccccc3F)N2S(=O)(=O)c2ccc(C)cc2)cc1 | 0.2 | 7.2 | 3.0 | 61.0* | 108.1 | -0.7 | 55.3* | 20.6*
